Screening results: PubChem, several laboratories
In the library only some 2.2% were active in any assay of this set; here they are far more common.
Mot1-301 SUMO – inhibitors of SUMOylation pathway: yeast Mot1-301 growth rescue | S. cerevisiae Mot1-301 growth rescue, ATP luminescence, 38.5C; percent above DMSO median, 100 means doubled | growth rescue, % at 18.8 µM | hit rate 1% among 320,000 | AID 2716;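 active = every valid replicate shows activation above 250% relative to neutral control wells; inactive = the rest, any valid replicate at or below 250%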;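 note: OY570 slx delta 5 strain wells were the positive control but not used for scaling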
Efflux pump inh – blocks antifungal efflux pumps in multiplex yeast assay; inhibition, % at 10 µM; S. cerevisiae Candida pump triplex, Nile Red efflux; hit rate 0.44% among 330,000;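 active = plate passing quality check with inhibition over a set limit, or well fluorescence over plate mean plus 4 SD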;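 note: Nile Red retained in pooled yeast measured as flow cytometry median fluorescence; 0% = buffer negative control and 100% = Enniatin B positive control; higher means more Nile Red kept so more efflux inhibition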
sPLA2-III inh – Inhibits HGIII-sPLA2 liposome hydrolysis, primary screen; QFRET BODIPY PC-A2 liposome hydrolysis, fluorescence; AID 743126; Q9NZ20; inhibition, % at 12.2 µM; hit rate 0.56% among 370,000;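 active = inhibition above mean plus 3 SD of compounds lying within the high and low control bounds, cut at about 19% in these data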;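 note: 0% = median of test compound wells and 100% = no enzyme DMSO wells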
Target sequence (Q9NZ20 whole entry, looked up): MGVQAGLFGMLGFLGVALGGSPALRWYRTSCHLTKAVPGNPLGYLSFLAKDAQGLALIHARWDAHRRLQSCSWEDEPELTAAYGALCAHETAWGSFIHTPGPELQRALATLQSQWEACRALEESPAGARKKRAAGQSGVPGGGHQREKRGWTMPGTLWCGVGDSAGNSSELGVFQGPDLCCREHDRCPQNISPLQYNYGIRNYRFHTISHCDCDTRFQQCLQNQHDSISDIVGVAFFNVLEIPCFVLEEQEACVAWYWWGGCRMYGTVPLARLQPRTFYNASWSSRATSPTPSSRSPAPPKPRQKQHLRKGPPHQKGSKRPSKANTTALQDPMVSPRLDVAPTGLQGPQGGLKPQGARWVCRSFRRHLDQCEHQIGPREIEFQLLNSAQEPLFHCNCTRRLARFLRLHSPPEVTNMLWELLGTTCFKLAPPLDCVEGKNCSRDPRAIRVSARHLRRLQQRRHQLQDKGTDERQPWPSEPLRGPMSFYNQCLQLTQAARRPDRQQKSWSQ
SKN-1 block – inhibitors of C. elegans SKN-1; C. elegans VP596 Pgst-4::GFP/RFP ratio, acrylamide-induced, 24 h; inhibition, % at 21.8 µM; hit rate 0.49% among 360,000;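 active = interference check ratio from 0.5 to 1.5 plus GFP to RFP signal ratio inhibition reaching or exceeding a fixed threshold, cut at about 30% in these data, passing the limit was not always enough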
Mot1 SUMO dose – SUMO pathway inhibitors in yeast Mot1-301 growth; shares compounds with Mot1-301 SUMO; S. cerevisiae Mot1-301 galactose growth, ATP luminescence, 24 h; -100 = growth of slx-deleted rescue strain; growth activity, percent, % at 42 µM; 2,300 tested, under 10 active;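 active = Signal drops as the depositor expects, and the fitted half-maximal dose is no more than ten times the top valid tested dose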;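 note: more negative values mean stronger growth rescue toward the control strain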
* hit, by the source's call.

What do the screens show for `Cn1c(CN2CCOCC2)nnc1SCC(N)=O`?
Mot1-301 SUMO: 538*; Efflux pump inh: 0; sPLA2-III inh: 8; SKN-1 block: 12; Mot1 SUMO dose: 1

Results for COc1ccccc1-c1cnc(C(O)c2ccc(F)c(F)c2)[nH]1 (configuration not stated) ?
sPLA2-III inh: 4; SKN-1 block: 10

How did NC(=O)c1ccccc1NC(=O)c1ccc2c(c1)OCO2 do in these assays?
Mot1-301 SUMO: 700*; Efflux pump inh: 0; sPLA2-III inh: 2; SKN-1 block: 12; Mot1 SUMO dose: -1

Results for CCCC(=O)Nc1ccc(Sc2ccc([N+](=O)[O-])cc2)cc1 ?
Mot1-301 SUMO: 374*; Efflux pump inh: 0; sPLA2-III inh: 2; SKN-1 block: 17; Mot1 SUMO dose: 0

Results for Cc1ccc2c(c1)c1c3n2CCN(C(=O)CN2CCN(C)CC2)C3CCC1 (configuration not stated) ?
Mot1-301 SUMO: 11; Efflux pump inh: 0; sPLA2-III inh: -2; SKN-1 block: -10

What do the screens show for `CCCNC(=O)c1cc2c(C(F)(F)F)nn(C)c2s1`?
Mot1-301 SUMO: 859*; Efflux pump inh: 0; sPLA2-III inh: 1; SKN-1 block: -7; Mot1 SUMO dose: 0

Results for COc1cc(/C=C(\NC(=O)c2ccccc2)C(=O)Nc2nccs2)ccc1OC(C)=O ?
Mot1-301 SUMO: 395*; Efflux pump inh: 0; sPLA2-III inh: -7; SKN-1 block: -18; Mot1 SUMO dose: 0

Results for O=C(c1ccoc1)N1CCC2(CC1)Oc1ccc(F)cc1C(=O)C21CC(c2cccnc2)=NO1 (configuration not stated) ?
Mot1-301 SUMO: 71; Efflux pump inh: 0; sPLA2-III inh: -6; SKN-1 block: 7

Results for CN(C)c1ccc(C(CNS(=O)(=O)c2ccc([N+](=O)[O-])cc2)N2CCOCC2)cc1 (configuration not stated) ?
Mot1-301 SUMO: 575*; Efflux pump inh: 0; sPLA2-III inh: 3; SKN-1 block: 15; Mot1 SUMO dose: 0

How did O=C(NCCc1cnccn1)C1CCC(=O)N(Cc2ccc(Cl)cc2)C1 (configuration not stated) do in these assays?
Mot1-301 SUMO: 523*; Efflux pump inh: 0; sPLA2-III inh: -3; SKN-1 block: 15; Mot1 SUMO dose: 0

How did c1ccc(C(c2ccccc2)N2CCN(C(c3ccccn3)c3nnnn3C3CCCC3)CC2)cc1 (configuration not stated) do in these assays?
Mot1-301 SUMO: active; Efflux pump inh: 0; SKN-1 block: -1; Mot1 SUMO dose: 0

What do the screens show for `N#Cc1c2ccc([N+](=O)[O-])cc2[n+]([O-])n1-c1ccccc1`?
Mot1-301 SUMO: 384*; Efflux pump inh: 0; sPLA2-III inh: -3; SKN-1 block: 3; Mot1 SUMO dose: -1

What do the screens show for `COc1cc(C(c2c(C)[nH][nH]c2=O)c2c(C)[nH][nH]c2=O)cc(OC)c1OC`?
Mot1-301 SUMO: 674*; Efflux pump inh: 1; sPLA2-III inh: 0; SKN-1 block: 8; Mot1 SUMO dose: 0

Results for COc1ccc([C@H]2CC(=O)C=C(c3cc(Cl)ccc3C)C2)cc1 ?
Mot1-301 SUMO: 8; Efflux pump inh: 0; sPLA2-III inh: -1; SKN-1 block: -6

What do the screens show for `COCCCC1CCN(C(=O)C2CCC(=O)N(CC3CCCCC3)C2)CC1` (configuration not stated)?
Mot1-301 SUMO: -5; Efflux pump inh: 0; sPLA2-III inh: 0; SKN-1 block: 2

What do the screens show for `COC(=O)c1ccccc1NC(=O)N1CCc2ccc(NC(=O)c3ccccn3)cc2C1`?
Mot1-301 SUMO: 84; Efflux pump inh: -2; sPLA2-III inh: 0; SKN-1 block: 7

How did COc1ccc(C2=NN(C(=S)Nc3ccccc3)C(c3ccccc3)C2)cc1 (configuration not stated) do in these assays?
Mot1-301 SUMO: active; Efflux pump inh: -2; sPLA2-III inh: -2; SKN-1 block: 10; Mot1 SUMO dose: -1

How did Cc1cnc(C(=O)OCC(=O)Nc2ccc3c(c2)OCCO3)cn1 do in these assays?
Mot1-301 SUMO: -8; Efflux pump inh: 0; sPLA2-III inh: 0; SKN-1 block: -4

Results for O=C(NCc1ccccc1)C1COc2ccccc2O1 (configuration not stated) ?
Mot1-301 SUMO: -12; Efflux pump inh: 0; sPLA2-III inh: 8; SKN-1 block: -24

What do the screens show for `CCOC(=O)c1c(/N=C/C2C(=O)CCCC2=O)sc2c1CCCC2`?
Mot1-301 SUMO: 467*; Efflux pump inh: 0; sPLA2-III inh: 11; SKN-1 block: 1; Mot1 SUMO dose: 0

How did O=C(CNS(=O)(=O)c1cccc2ccccc12)N1CCN(c2ncccn2)CC1 do in these assays?
sPLA2-III inh: -1

How did NNc1nc2sc3c(c2c(=O)n1-c1ccccc1)CCCC3 do in these assays?
Mot1-301 SUMO: 639*; Efflux pump inh: 0; sPLA2-III inh: 1; SKN-1 block: -1; Mot1 SUMO dose: 0

What do the screens show for `O=C(/C=C/Nc1ccc(F)cc1F)c1ccc(Br)cc1`?
Mot1-301 SUMO: -9; Efflux pump inh: 0; sPLA2-III inh: -5; SKN-1 block: 8

Results for CCc1nc(SCC(=O)N2CCCCCC2)c2c(=O)n(C)c(=O)n(C)c2n1 ?
Mot1-301 SUMO: -3; Efflux pump inh: 0; sPLA2-III inh: -2; SKN-1 block: -17

How did O=C(OCC(=O)N1CCOCC1)c1cccc(S(=O)(=O)Nc2ccc(F)cc2)c1 do in these assays?
Mot1-301 SUMO: 13; Efflux pump inh: 0; sPLA2-III inh: -11; SKN-1 block: 1

Results for CCCCC(=O)Nc1ccc2c(c1)nc(CCN1CCN(c3ccccn3)CC1)n2C ?
Mot1-301 SUMO: 2; Efflux pump inh: 0; sPLA2-III inh: 5; SKN-1 block: -5

Results for Cc1ccc(OCCCCN2CCC(C)CC2)cc1 ?
Mot1-301 SUMO: 70; Efflux pump inh: 0; SKN-1 block: 0

How did CC1(C)CC(=O)C(CC2CCCCC2=O)C(=O)C1 (configuration not stated) do in these assays?
Mot1-301 SUMO: 575*; Efflux pump inh: 0; sPLA2-III inh: 7; SKN-1 block: -1; Mot1 SUMO dose: 0

How did O=C(CSc1nc2ccc(Nc3nc(N4CCOCC4)nc(N4CCOCC4)n3)cc2s1)N1CCOCC1 do in these assays?
Mot1-301 SUMO: 382*; Efflux pump inh: 0; sPLA2-III inh: 15; SKN-1 block: -9; Mot1 SUMO dose: 0

Results for CC1CCC(NC(=O)c2cc(S(=O)(=O)N(C)C)ccc2N2CCCC2)CC1 (configuration not stated) ?
Mot1-301 SUMO: 7; Efflux pump inh: 0; sPLA2-III inh: 6; SKN-1 block: 7

How did COC(=O)Nc1ccc(S(=O)(=O)N2CCCC(C(=O)NC3CCCCC3)C2)cc1 (configuration not stated) do in these assays?
Mot1-301 SUMO: -6; Efflux pump inh: 0; sPLA2-III inh: -2; SKN-1 block: 10

Results for CCn1nccc1C(=O)Nc1nccs1 ?
Mot1-301 SUMO: 706*; Efflux pump inh: 0; sPLA2-III inh: -1; SKN-1 block: -1; Mot1 SUMO dose: 0

What do the screens show for `Cc1cccc(OCc2nnc(SCC(=O)N3c4ccccc4CC3C)n2C)c1C` (configuration not stated)?
Mot1-301 SUMO: 400*; Efflux pump inh: 0; sPLA2-III inh: -9; SKN-1 block: -5; Mot1 SUMO dose: 0
